Here are results for 39 sequences from the supplement of paper PMC6555819.

One assay has as its system RXRa DBDmut IVT, anti-RXR (DBD mutation: RXRa K156A/R161A, NR concentration 90 nM). Put plainly: PBM binding z-score (relative to random genomic background probes); higher = stronger binding; sequences stand for … in GC…GCGATTGACAGCGTAGAATGAAGG
In a few lines: (§1)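 Antibodies against each partner of ligand-free nuclear receptor dimers (one per run) detected binding on custom Agilent 4×180K protein-binding microarrays after 1 h incubation. The double-stranded probes had 34-nt variable regions carrying direct-repeat seeds, single-nucleotide variants, half-site ablations and random human genomic background sequences. Binding z-scores, from regression-normalized fluorescence, use the random background probes as reference.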
Take ACTAGTTGGTCAGCTGAGGTCACAGACAATTCGG: the PBM binding z-score is 1.15.

In turn, AACACAGGGTCATCGTAGGCCAGAGTACGCACAG yielded a PBM binding z-score of 3.79.

For TAGCCTAGCTCATTGGGCCAGTATAGTACGCATC, the PBM binding z-score is -0.683.

CCTACTGGGCCACGAGAGGTCATTGATTCAGTGA came in with a PBM binding z-score of 0.702.

TTACCAAGTTGAAAGGTCGTTGATGCACGCCTTG: the PBM binding z-score stood at 1.31.

Consider ACTATTAGTTGAGACGAGGACAACCGATAGGTTG, for which the PBM binding z-score was found to be 0.0973.

For the sequence CCTAGCAGGCCGGGGTCACTCAAGCATTTCGCTT, the PBM binding z-score was 1.99.

The sequence TCATATAGGTAAAGGTGAAGGTCGAACGATATGA returned a PBM binding z-score of 0.787.

Take CCTACTGGGCCATTAGGTCATTGATATCAACGTT: the PBM binding z-score amounted to 0.292.

The sequence ACAGACAGTTGATGAAGGTAACTCAGGCTATCAT returned a PBM binding z-score of 0.223.

On to GCTGCTAGGTCAACTGATAGTCAGCTAAAGCTCG, for which the PBM binding z-score stood at 1.68.

With TAGCCTAGCTCATGGGCCAGTATACCACGCGAAC, the PBM binding z-score is -1.22.

Turning to AGAATGAGGTTATTAAGAACAGGGAATTGCGGTC, the PBM binding z-score is 2.06.

ATCTCTAGGTAAAAGTTCACTGAATCCCGAGGAT: the PBM binding z-score stood at 0.997.

For GATACAGGGTCAAGGCGAGAGTACGCGTATTGAT, the PBM binding z-score came to 2.77.

AGAATGAGGTTATTAAGATCAGGAAATTGCGGTC came in with a PBM binding z-score of 1.99.

The sequence GCTAGCAGTCCATTTGGGTCACTCAATGACGGGC registered a PBM binding z-score of 0.506.

The sequence CCAGATAGGTGAAAGGTAACTCAGTCTGGTACGC came in with a PBM binding z-score of 0.181.

ATCGAAAGGTCGACGAGGCGAGTATACACCGTTT showed a PBM binding z-score of 1.28.

CTCGAAAGGTCGGGCTCAGGTGAGTATACCAAAC displayed a PBM binding z-score of 0.869.

CGAACTAGGTCAAGGATAGTGAATCTCCGCACGC: the PBM binding z-score is 1.47.

For ATATGTAGGTTATCGGGTCATTCGGTTTGCGCAT, the PBM binding z-score is 1.52.

With ATCTCTAGGTAAGACTCAGTGCAGTGAAGAACGC, the PBM binding z-score is -0.00244.

In the case of CGTCCAAGGGCAGAGAGGTCAGTGAATGCCGAGT, the PBM binding z-score stood at 1.49.

AATACAGGGTCATCGTAGGCCACAGTACGCACAG displayed a PBM binding z-score of 3.39.

Regarding ATCTCTAGGTAAGAGTCAGTTCAGTGAAGAACGC, the PBM binding z-score stood at 0.262.

With AGAACGAGGGCAATGAGTTGATAGCCCGGGTGGC, the PBM binding z-score stood at 1.84.

TCTGCTCGGTCAACGATGGTCAGCTAATCTGCTA displayed a PBM binding z-score of 0.129.

Turning to AGTCAAAGTTCACTAGGTAACGTAGGATTCAGCT, the PBM binding z-score came to 4.05.

Sequence TCTGCTAGGTCAGTTGGTCATCTAACGAGCTGCC gave a PBM binding z-score of 0.589.

Sequence CCTAGCAGGACAATCTGGGTCACTCAAGGCTTGA displayed a PBM binding z-score of 0.379.

In the case of CCTACTGGGCCAACGTCATTGATCAGTCAAAGCA, the PBM binding z-score is -0.651.

Sequence CACACAGGGTCAGCTAGGCCAGAGTAGGGACGGC registered a PBM binding z-score of 1.76.

Consider GCTTACGGGTCGAAGGTTATAGCATGAATAGAAT, for which the PBM binding z-score amounted to 0.891.

With CCTGGTTGGTCAGGAGGTCACACACCGGATATGA, the PBM binding z-score turned out to be 0.0446.

With CAAACTAGGTCACACAGGTCAAAGTCCGTGCGTA, the PBM binding z-score stood at 2.27.

Consider CCTACTGGGCCAAAAAGGTCATCGATGCCGATAA, for which the PBM binding z-score worked out at 0.518.

For the sequence GCTGCTAGCTCAACTGATGGTCAGCTAAAGCTCG, the PBM binding z-score is -0.306.

With GCGACTGGGGCAAAGCATGTTACCATAAGGTTGG, the PBM binding z-score was found to be 0.0488.

For another assay, the system named is RXRa homodimer (NR concentration 180 nM). The assay is described as above. In a few lines: as §1
ACTAGTTGGTCAGCTGAGGTCACAGACAATTCGG came in with a PBM binding z-score of 4.37.

Consider AACACAGGGTCATCGTAGGCCAGAGTACGCACAG, for which the PBM binding z-score came to 6.58.

Regarding TAGCCTAGCTCATTGGGCCAGTATAGTACGCATC, the PBM binding z-score was -0.449.

On to CCTACTGGGCCACGAGAGGTCATTGATTCAGTGA, for which the PBM binding z-score turned out to be 4.15.

The sequence TTACCAAGTTGAAAGGTCGTTGATGCACGCCTTG gave a PBM binding z-score of 4.21.

On to ACTATTAGTTGAGACGAGGACAACCGATAGGTTG, for which the PBM binding z-score stood at 0.226.

In the case of CCTAGCAGGCCGGGGTCACTCAAGCATTTCGCTT, the PBM binding z-score amounted to 6.81.

Sequence TCATATAGGTAAAGGTGAAGGTCGAACGATATGA gave a PBM binding z-score of 2.51.

Consider CCTACTGGGCCATTAGGTCATTGATATCAACGTT, for which the PBM binding z-score stood at 1.04.

The sequence ACAGACAGTTGATGAAGGTAACTCAGGCTATCAT returned a PBM binding z-score of 0.183.

Take GCTGCTAGGTCAACTGATAGTCAGCTAAAGCTCG: the PBM binding z-score was found to be 2.75.

For TAGCCTAGCTCATGGGCCAGTATACCACGCGAAC, the PBM binding z-score is -0.408.

Regarding AGAATGAGGTTATTAAGAACAGGGAATTGCGGTC, the PBM binding z-score stood at 1.67.

For ATCTCTAGGTAAAAGTTCACTGAATCCCGAGGAT, the PBM binding z-score turned out to be 3.02.

In turn, GATACAGGGTCAAGGCGAGAGTACGCGTATTGAT had a PBM binding z-score of 5.61.

The sequence AGAATGAGGTTATTAAGATCAGGAAATTGCGGTC returned a PBM binding z-score of 1.75.

Turning to GCTAGCAGTCCATTTGGGTCACTCAATGACGGGC, the PBM binding z-score worked out at 0.617.

As to CCAGATAGGTGAAAGGTAACTCAGTCTGGTACGC, the PBM binding z-score was found to be 2.46.

In turn, ATCGAAAGGTCGACGAGGCGAGTATACACCGTTT registered a PBM binding z-score of 4.22.

The sequence CTCGAAAGGTCGGGCTCAGGTGAGTATACCAAAC displayed a PBM binding z-score of 3.

CGAACTAGGTCAAGGATAGTGAATCTCCGCACGC had a PBM binding z-score of 2.58.

In turn, ATATGTAGGTTATCGGGTCATTCGGTTTGCGCAT gave a PBM binding z-score of 3.53.

ATCTCTAGGTAAGACTCAGTGCAGTGAAGAACGC came in with a PBM binding z-score of 0.00631.

CGTCCAAGGGCAGAGAGGTCAGTGAATGCCGAGT: the PBM binding z-score came out at 2.27.

Sequence AATACAGGGTCATCGTAGGCCACAGTACGCACAG registered a PBM binding z-score of 6.9.

For the sequence ATCTCTAGGTAAGAGTCAGTTCAGTGAAGAACGC, the PBM binding z-score was 0.0582.

Sequence AGAACGAGGGCAATGAGTTGATAGCCCGGGTGGC returned a PBM binding z-score of 0.855.

In turn, TCTGCTCGGTCAACGATGGTCAGCTAATCTGCTA came in with a PBM binding z-score of 0.25.

As for AGTCAAAGTTCACTAGGTAACGTAGGATTCAGCT, the PBM binding z-score was found to be 3.74.

With TCTGCTAGGTCAGTTGGTCATCTAACGAGCTGCC, the PBM binding z-score amounted to 1.25.

CCTAGCAGGACAATCTGGGTCACTCAAGGCTTGA yielded a PBM binding z-score of 1.09.

On to CCTACTGGGCCAACGTCATTGATCAGTCAAAGCA, for which the PBM binding z-score was -0.328.

Take CACACAGGGTCAGCTAGGCCAGAGTAGGGACGGC: the PBM binding z-score worked out at 4.03.

For the sequence GCTTACGGGTCGAAGGTTATAGCATGAATAGAAT, the PBM binding z-score came out at 3.72.

With CCTGGTTGGTCAGGAGGTCACACACCGGATATGA, the PBM binding z-score came to 4.57.

Sequence CAAACTAGGTCACACAGGTCAAAGTCCGTGCGTA gave a PBM binding z-score of 5.62.

On to CCTACTGGGCCAAAAAGGTCATCGATGCCGATAA, for which the PBM binding z-score is 5.25.

For GCTGCTAGCTCAACTGATGGTCAGCTAAAGCTCG, the PBM binding z-score is -0.88.

Turning to GCGACTGGGGCAAAGCATGTTACCATAAGGTTGG, the PBM binding z-score was found to be 0.0784.
